Data: PubChem BioAssay (Tox21)
Results filed as inconclusive are left out. Unmarked numbers belong to inactive results. Active and inactive are the calls of the source. The call rests on the fitted dose curve.

Assay: qHTS assay to identify small molecule agonists of the AP-1 signaling pathway - cell viability counter screen (AID 1159525); further: nearly all actives have a fitted effect of over 55% in size
Conditions: ME-180 (cervical carcinoma) AP-1-bla cells viability, ATP luminescence, 5 h; series mostly up to 76.8 µM
Description: National Center for Advancing Translational Sciences [NCATS]
NIH Chemical Genomics Center [NCGC]
U.S. Environmental Protection Agency [EPA]
National Institutes of Environmental Health Sciences [NIEHS]
National Toxicology Program [NTP]
U.S. Food and Drug Administration [FDA]
Activator protein-1 (AP-1), a transcription factor, plays an important role in tumor genesis by regulating genes involved in cell proliferation, differentiation, apoptosis, and angiogenesis. AP-1 activity is induced by a complex network of signaling pathways that involves extracellular signals, such as growth factors. The AP-1 protein complex formed from c-Fos and c-Jun binding to the AP-1 response element results in transcriptional activation of genes containing such elements within their promoter.
Low molecular weight molecules have been discovered and developed to modulate various components of these signaling pathways, for example, MAP kinase inhibitors. However, many points of pathway modulation remain untested due to the lack of chemical probes making this signaling locus of general interest.
Using a beta-lactamase reporter-gene under control of the AP-1 response element, a cell-based assay [CellSensor(TM) AP-1-bla ME-180 developed by Invitrogen Corp.] was used to measure EGF-induced signaling. The Tox21 10K library compounds were measured for their ability to positively modulate the action of EC50 EGF on reporter gene activity. Compounds were screened in a 15-pt titration series in 1536-well format. The cytotoxicity of the Tox21 compound library against this cell line was tested in parallel by measuring the intra cellular ATP content in the same wells.
Tox21 Assay Protocol Summary:
2500 cells/5uL in Opti-MEM medium containing 0.5% dialyzed FBS, 0.1 mM NEAA, 1 mM sodium pyruvate and 10 mM HEPES was dispensed into 1536-well black wall/clear bottom plates using a Multidrop dispenser and cells were cultured at 37 degrees Celsius overnight. Next day 23 nL of compounds dissolved in DMSO, positive controls or DMSO were delivered to each well using a pin tool. The plates were incubated at 37 degrees Celsius for 5 hours. 1 uL of LiveBLAzerTM B/G FRET substrate (Solution A+B+C+D) was added to each well using a Flying Reagent Dispenser. After incubated at room temperature for 2.5 hours the plates were measured on an EnVision plate reader at Excitation 405nm, Emission1=460nm and Emission 2=530nm. The %Activity was determined from the ratio of 460nm/530nm.
After the plates were read for Beta-Lactamase assay on Envision; 3 ul Cell Titer Glo (Promega) was added to measure the cytotoxicity and the plates were then incubated at RT in dark for 30 min. The luminescence was read on ViewLux (Perkin Elmer, Shelton, CT) using 6 sec exposure. ViewLux data was expressed as relative luminescence units.
For primary data analysis, raw plate reads for each titration point were first normalized relative to […] EGF control (100%) and DMSO only wells (basal, 0%).
For primary data analysis for viability assay, raw plate reads for each titration point were first normalized Tetra n-octyl ammonium bromide control (-100%) and DMSO (control, 100%).

SMILES	outcome	viability change, negative = cytotoxic
CCO[Si](OCC)(OCC)c1ccccc1	inactive	
c1ccc2sc(SN3CCOCC3)nc2c1	inactive	
COc1ccnc(CS(=O)c2nc3cc(OC(F)F)ccc3[nH]2)c1OC (stereo not given)	inactive	
CC(=O)NC(=O)c1ccccc1O	inactive	
CC/C=C\CCOC(C)OCC (stereo not given)	inactive	
NC(=O)N[C@@H](CCC(=O)O)C(=O)O	inactive	
CCOC(=O)CCC(=O)OCC	inactive	
CC(C)(C)c1ccc(-c2ccc(C(C)(C)C)cc2)cc1	inactive	
CCCC(C)C(=O)OCC (stereo not given)	inactive	
Cc1nc2ccc(CN(C)c3ccc(C(=O)N[C@@H](CCC(=O)O)C(=O)O)s3)cc2c(=O)[nH]1	inactive	
CCOc1ccccc1OCC	inactive	
CCOC(=O)c1cnc2c(cnn2CC)c1NN=C(C)C	inactive	
CN(C)C(=O)Oc1ccc[n+](C)c1	inactive	
COc1cccc(OC)c1C(=O)N[C@@H]1C(=O)N2[C@@H]1SC(C)(C)[C@@H]2C(=O)O	inactive	
CC(C)(C)C(=O)c1ccccc1	inactive	
NCCCC(N)(C(=O)O)C(F)F (stereo not given)	inactive	
CCN[C@H]1C[C@H](C)S(=O)(=O)c2sc(S(N)(=O)=O)cc21	inactive	
COc1cc(-c2ccc(=O)[nH]n2)ccc1OC(F)F	inactive	
Cc1nc(C2CCCCC2)c(-c2ccc(S(N)(=O)=O)c(F)c2)o1	inactive	
CCCCCCCC1CCCC1=O (stereo not given)	inactive	

SMILES	outcome	viability change, negative = cytotoxic
NC(N)=NCCN1CCCCCCC1		8.04% [at 0.29 µM]
CCNS(=O)(=O)c1ccc(C)cc1	inactive	
O=C1NC(=O)C2CC=CCC12 (stereo not given)	inactive	
Cc1ccc(C(=O)c2ccc(CC(=O)O)n2C)cc1	inactive	
OCCc1ccccn1	inactive	
CN1CCC(=C2c3ccccc3CCc3cccnc32)CC1	inactive	
N[C@H](C(=O)O)[C@@H](O)c1ccc(O)c(O)c1	inactive	
CC(C)CCCO	inactive	
CC(=O)c1cnccn1	inactive	
CC(C)COC(=O)c1ccc(N)cc1	inactive	
CC[N+](C)(CC)CCOC(=O)C1c2ccccc2Oc2ccccc21	inactive	
NO	inactive	
CCCCS(=O)(=O)N[C@@H](Cc1ccc(OCCCCC2CCNCC2)cc1)C(=O)O	inactive	
CC(C)C1CCC(O)CC1 (stereo not given)	inactive	
Cc1ccc(C(=O)c2ccccc2)cc1	inactive	
O=C(c1ccccc1O)c1ccccc1O	inactive	
CNCC(O)c1ccc(O)c(O)c1 (stereo not given)	inactive	
CCN[C@@H]1C[C@H](N)[C@@H](OC2OC(CN)=CCC2N)[C@H](O)[C@H]1O[C@H]1OC[C@](C)(O)[C@H](NC)[C@H]1O (stereo not given in full)		0.839% [at 0.29 µM]
CC1(C)[C@@H]2CC[C@@]1(C)[C@H](O)C2	inactive	
CCC(C)(CN(C)C)OC(=O)c1ccccc1 (stereo not given)	inactive	
